Source: the OligoGym collection
Note: reference of the scale not given here.

The sequences below were run against ATP10B (assay: pooled miR-30 sensor sort-seq; sequence = guide strand). Settings: shRNA.
In the case of TTCTTGGTGAGAATACTCGCTG, the sensor-assay potency score (higher = more potent) is reported as -0.605. With TTGAAGAATATCATCTGCCAGT the sensor-assay potency score (higher = more potent) was -0.482. In the case of TTGGTGTAGACAACAATCTCGC, the sensor-assay potency score (higher = more potent) is reported as -0.19. For TTGACTATCATACTCTTCTGGA, the sensor-assay potency score (higher = more potent) was 0.0435. Work on TTTGTCTCTCCATCCAAGCTGG yielded a sensor-assay potency score (higher = more potent) of -0.607. With TTTATTGCTTTATCAAAGCGGT the sensor-assay potency score (higher = more potent) was -0.352. For TAAGGTGAGTTGATTCTCCAGA, the sensor-assay potency score (higher = more potent) was 0.552. With TTGATGGTGACCCTCTGCCTGG the sensor-assay potency score (higher = more potent) was -1.45. With TTTATCTGGAGTTACATCTTTT the sensor-assay potency score (higher = more potent) was -0.334. TAACATGGTGATTTCTCTGTGG showed a sensor-assay potency score (higher = more potent) of 0.162. Sequence TCGCTTAGCATTTTCTTGGTGA has a sensor-assay potency score (higher = more potent) of 0.0526.

These sequences were tested against ATP13A3 in the same assay as above. Settings: shRNA.
For TTGACATGATCCATTCTCCTTA, the sensor-assay potency score (higher = more potent) was -0.0274. With TTGACGTACAAGAAACACCTTC the sensor-assay potency score (higher = more potent) was 0.452. Sequence TAAAGCTTTAGCTTCTGTGGTT has a sensor-assay potency score (higher = more potent) of -0.122. TAGATTTTGGACTTGAAACTGG gave a sensor-assay potency score (higher = more potent) of -0.128. In the case of TTAATTGCAGCTCTGACACAGG, the sensor-assay potency score (higher = more potent) is reported as 0.0379. Work on TTCGGTTTCATTGTCTACGTGT yielded a sensor-assay potency score (higher = more potent) of 0.717. TTCATCAGTAGTCCTCAGCAGC was tested, and the sensor-assay potency score (higher = more potent) was -0.704. In the case of TAGACATAGATTTTGGACTTGA, the sensor-assay potency score (higher = more potent) is reported as -0.0415. In the case of TTCTTCAGTTGCTTCTTCCAGA, the sensor-assay potency score (higher = more potent) is reported as -0.0869. TATAACACTGAACAGCTGGAAA gave a sensor-assay potency score (higher = more potent) of -0.978.

The sequences below were run against ATP2B3 in the same assay as above. Settings: shRNA.
For TATTGTACATAGACCGGCGTGC, the sensor-assay potency score (higher = more potent) was 0.677. With TTAGGCAACTTTATACAGCAGC the sensor-assay potency score (higher = more potent) was -0.477. TTGATCAGAAACTCGGGCGTGG gave a sensor-assay potency score (higher = more potent) of 0.126. TTGACTGCTTCTGCTCAGGGGT was tested, and the sensor-assay potency score (higher = more potent) was -0.897. Work on TTAAACAAGGACATCAGGGAAC yielded a sensor-assay potency score (higher = more potent) of -0.472. In the case of TTCTTTTGAACTCTTGGCCCTG, the sensor-assay potency score (higher = more potent) is reported as -0.519. With TTCCTCACCATGTCGTCCCGGT the sensor-assay potency score (higher = more potent) was -0.00689. For TGAAACTGCAGGAACTTGGAGA, the sensor-assay potency score (higher = more potent) was 0.195. For TTGAAGAACACAAAGACCCTCA, the sensor-assay potency score (higher = more potent) was 0.724. Work on TTTTTCAAGAGGATCTCTGAGG yielded a sensor-assay potency score (higher = more potent) of -0.749. TTGGCTTCTTTTGAACTCTTGG showed a sensor-assay potency score (higher = more potent) of 0.325. Sequence TTTTTTTGCATGAAGATGCTGA has a sensor-assay potency score (higher = more potent) of 0.145. In the case of TTTCTTGACAGAGTAAGCTAAG, the sensor-assay potency score (higher = more potent) is reported as -0.513. TTTATGAACTGAACACAGTTGA was tested, and the sensor-assay potency score (higher = more potent) was 0.503. TTGTAAAGCTTGTCTTCCGGGA showed a sensor-assay potency score (higher = more potent) of -0.394. In the case of TAAAACATATTTATGAACTGAA, the sensor-assay potency score (higher = more potent) is reported as -0.383. In the case of TTTGTAAAGCTTGTCTTCCGGG, the sensor-assay potency score (higher = more potent) is reported as -0.371. In the case of AAAAAAAACAACTACAACCTTG, the sensor-assay potency score (higher = more potent) is reported as -0.501. TTGACCAGAAAGATATTCTTGC showed a sensor-assay potency score (higher = more potent) of 0.31.
